In the library only some 2.9% were active in any assay of this set; here they are far more common.
MEKK3 PB1 HTS – modulators (inhibitors or enhancers) of MEK5 binding to human MEKK3 PB1 domain; Q99759; bead-based flow cytometry, Alexa488-MEK5 binding to MEKK3; actives lie on both sides; 0 = blocked by unlabeled MEK5, 100 = vehicle; binding response (% of control), % at 10 µM; 290,000 tested, 1.4% active; AID 1529;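 active means binding response more than 3 SD above or below the average of its plate-row segment, actives on both sides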;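 further: Alexa488 bead fluorescence after subtracting the streptavidin-only scavenger bead signal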
Target sequence (Q99759 whole entry, looked up, the tested form may be a part): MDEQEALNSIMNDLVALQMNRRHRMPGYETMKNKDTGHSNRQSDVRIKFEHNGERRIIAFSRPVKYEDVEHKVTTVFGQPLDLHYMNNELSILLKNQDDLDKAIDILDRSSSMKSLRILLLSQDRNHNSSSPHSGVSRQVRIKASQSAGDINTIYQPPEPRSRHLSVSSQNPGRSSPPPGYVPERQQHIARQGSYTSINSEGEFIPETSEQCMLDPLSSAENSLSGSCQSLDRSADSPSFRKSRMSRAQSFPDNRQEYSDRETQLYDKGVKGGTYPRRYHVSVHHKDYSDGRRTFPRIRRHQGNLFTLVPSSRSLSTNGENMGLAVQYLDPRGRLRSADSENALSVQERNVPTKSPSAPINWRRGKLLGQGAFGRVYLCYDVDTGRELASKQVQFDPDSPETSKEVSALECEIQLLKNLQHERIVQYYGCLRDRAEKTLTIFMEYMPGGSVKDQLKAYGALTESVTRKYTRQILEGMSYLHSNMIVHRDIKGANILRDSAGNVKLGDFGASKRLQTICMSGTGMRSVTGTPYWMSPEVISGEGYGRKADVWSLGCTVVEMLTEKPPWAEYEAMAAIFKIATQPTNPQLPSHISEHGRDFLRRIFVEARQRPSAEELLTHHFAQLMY
DNA FID counter – fluorescent intercalator displacement, NS3 helicase counter-screen. 290,000 tested, 0.17% active. inhibition, % at 7.9 µM. DNA fluorescent intercalator displacement, fluorescence; in the data active means inhibition above about 37%;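 further: 0% = vehicle and 100% = reference compound; higher means more ethidium bromide displaced from hairpin DNA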
dFosB act – enhances mouse delta FosB homodimer DNA binding; P13346; purified delta FosB, TAMRA-CDK5 oligo fluorescence polarization; percent of positive-control signal above neutral wells; activation, % at 25 µM; 340,000 tested, 0.99% active; AID 493131;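 active means mean activation above about 17%, with every replicate also reaching it, limit read from the data, passing the limit was not always enough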
MEKK2wt PB1 HTS – raises or lowers MEK5 binding to wildtype human MEKK2 PB1 domain; Q9Y2U5; bead flow cytometry, Alexa488-MEK5 binding to MEKK2 WT; actives lie on both sides; binding response (% of control), % at 10 µM; 290,000 tested, 1.1% active; AID 1531; in the data active means binding response below about 67% or above about 130%
MEKK2mut PB1 HTS – signal of MEK5 binding to mutant human MEKK2 PB1 domain; 290,000 tested, 0.35% active; bead flow cytometry, Alexa488-MEK5 binding to MEKK2 mutant; AID 1530; percent response, % at 10 µM; in the data active means percent response above about 24%, passing the limit was not always enough
MEKK2wt confirm – raises or lowers MEK5 binding to wildtype human MEKK2, retest; shares compounds with MEKK3 PB1 HTS; bead flow cytometry, Alexa488-MEK5 binding to MEKK2 WT; actives lie on both sides; binding response (% of control), % at 10 µM; 5,900 tested, 2.4% active; AID 1892; in the data active means binding response below about 16% or above about 210%; inactive means in between
MEKK2mut confirm – signal of MEK5 binding to mutant human MEKK2, retest; 5,900 tested, 2% active; percent response, % at 10 µM; shares compounds with MEKK3 PB1 HTS; AID 1893; bead flow cytometry, Alexa488-MEK5 binding to MEKK2 mutant; in the data active means percent response mostly above about 71%, no sharp cut-off; inactive means mostly below about 38%;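 further: higher means compound restores mutant binding toward wildtype level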
MEKK3-MEK5 inh – MEKK3-MEK5 PB1 inhibition, single concentration confirmation; bead flow cytometry, Alexa488-MEK5 binding to MEKK3; active compounds read low; binding response (% of control), % at 10 µM; 5,900 tested, 1.8% active; AID 1894; shares compounds with MEKK3 PB1 HTS;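 active means binding response below 72% of control, or above a set upper limit, though filed actives all read lower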;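 further: 100% = DMSO only wells and 0% = binding blocked by excess unlabeled MEK5; lower values mean stronger disruption of MEK5 binding to MEKK3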
* hit, by the source's call; ? = inconclusive; nt = no result given; [ ] = another dose, or the depositor's remark.

SMILES | MEKK3 PB1 HTS | DNA FID counter | dFosB act | MEKK2wt PB1 HTS | MEKK2mut PB1 HTS | MEKK2wt confirm | MEKK2mut confirm | MEKK3-MEK5 inh
COc1ccc(C)cc1-n1nnnc1SCC1CCCO1 (configuration not stated) | 103 | -10 | 1 | 103 | 24* | 114 | 17 | 106
O=C(CN1CC(c2ccccc2)CC1=O)N/N=C/c1cc(Br)ccc1O (configuration not stated) | 141* | -35 | -8 | 106 | 0 | 97 | -10 | 100
COc1ccc(-c2c(C)n([O-])c3c([n+]2=O)CCCCC3)cc1 | 135* | -3 | 2 | 104 | -1 | 103 | 2 | 102
CC(=O)c1cccc(NS(=O)(=O)c2ccc(N/C=C/C(=O)c3ccc(F)cc3)cc2)c1 | 121 | -5 | -2 | 112 | 1 | nt | nt | nt
CC1=N/C(=C\c2ccc([N+](=O)[O-])cc2)C(=O)N1c1ccc(Br)c(C)c1 | 82*[inhibitor] | 8 | -14 | -2.0* | -8 | 92 | -5 | 101
CC(C)N1CCC2(CC1)N=C(c1ccc3c(c1)OCO3)CC(c1cc(Cl)ccc1O)N2 (configuration not stated) | 111 | 7 | 9 | 138* | 26* | 122 | 8 | 107
Cc1ccc(S(=O)(=O)c2c(C)cc(-c3ccccc3)[nH]c2=O)cc1 | 143* | -13 | -4 | 134* | 7 | 102 | -1 | 103
CCOC(=O)C1=C(COC(=O)c2ccc(C)c(S(=O)(=O)N3CCOCC3)c2)NC(=O)NC1C (configuration not stated) | nt | nt | -5 | nt | nt | nt | nt | nt
C/C(=N\N1C(C)CCCC1C)c1ccccc1O (configuration not stated) | 107 | -8 | 0 | 110 | 8 | nt | nt | nt
Cc1[nH]c2ccc(F)cc2c1CCNC(=O)C1CCCCC1C(=O)OCC(F)(F)F (configuration not stated) | 153* | -10 | -2 | 109 | 1 | 99 | -3 | 100
CCCC1OC2CC3C4CCC5=CC(=O)C=CC5(C)C4C(O)CC3(C)C2(C(=O)O)O1 (configuration not stated) | 101 | -20 | 7 | 99 | 5 | nt | nt | nt
COc1ccc(Nc2nc(N)nc(CSCCO)n2)cc1 | 115 | -1 | 7 | 135* | 13 | 99 | -1 | 101
Cc1ccc(C2=NN(S(C)(=O)=O)C(c3ccc4c(c3)OCO4)C2)cc1 (configuration not stated) | 10*[inhibitor] | -7 | 13 | nt | 25 | 98 | -6 | 96
COC(=O)C1C(=O)OC(C)(C)C1C(C)C(=O)c1ccc(C)cc1C (configuration not stated) | 100 | -17 | -7 | 104 | 0 | nt | nt | nt
Cc1nc2ccc(NC(=O)c3cccnc3)cc2s1 | 50*[inhibitor] | -1 | -19 | 60 | -13 | 105 | 7 | 104
CCOc1ccc(-c2noc(=O)[nH]2)cc1 | 23*[inhibitor] | 23 | 6 | 39*[inhibitor] | -33 | 107 | 3 | 103
CC(C)OC(=O)CSc1nc2ncc(Cl)cc2[nH]1 | 110 | 1 | -1 | 117 | 10 | nt | nt | nt
CC(=O)c1ccc(OCCCC(=O)NCCc2ccccc2)cc1 | 104 | -32 | 4 | 108 | 14 | nt | nt | nt
Cc1ccc(CSc2nnc(CCCCCNC(=O)OC(C)(C)C)o2)cc1 | 97 | -44 | -10 | 101 | 6 | nt | nt | nt
CCC(C)(C)n1nnnc1C(c1cccnc1)N1CCN(c2cccc(C(F)(F)F)c2)CC1 (configuration not stated) | 123* | -8 | -7 | 120 | 7 | 101 | -2 | 102
O=C(Nc1nc(-c2ccccc2)c(-c2ccccc2)s1)c1ccc(S(=O)(=O)N2CCCC2)cc1 | nt | 1 | -6 | nt | nt | nt | nt | nt
CN(C)CCCn1c2c(c(SCC(=O)Nc3nccs3)nc1=O)CCC2 | nt | nt | -10 | nt | nt | nt | nt | nt
COc1ccc(CCNC(=O)CCC2COc3ccccc3O2)cc1OC (configuration not stated) | 88 | -21 | -4 | 88 | 0 | nt | nt | nt
CCOc1ccc(N/C=C/C(=O)c2ccc(OC)c(OC)c2)cc1 | 105 | -31 | 2 | 103 | 2 | nt | nt | nt
Cc1cc(C)n(CC(O)Cn2c3ccccc3c3ccccc32)n1 (configuration not stated) | 105 | -27 | 1 | 103 | 4 | nt | nt | nt
SMILES | MEKK3 PB1 HTS | DNA FID counter | dFosB act | MEKK2wt PB1 HTS | MEKK2mut PB1 HTS | MEKK2wt confirm | MEKK2mut confirm | MEKK3-MEK5 inh
COc1ccc2nc(NC(=O)C3CCCN(S(=O)(=O)c4cccc5nonc45)C3)sc2c1 (configuration not stated) | 102 | -1 | 5 | 105 | 14 | nt | nt | nt
COc1ccc(C2NC(=O)CCC2[N+](=O)[O-])c(OC)c1OC (configuration not stated) | 103 | 1 | 5 | 99 | 1 | nt | nt | nt
CC(=O)c1ccc(N2CCN(C(=S)Nc3ccc(Cl)c(Cl)c3)CC2)cc1 | 94 | 2 | ? | 102 | -48 | nt | nt | nt
O=C1CCCC(O)=C1N=Nc1ccc2c(c1)OCO2 | 146* | -4 | -1 | 108 | 1 | 103 | 1 | 100
O=C(O)/C=C/C(=O)Nc1ccc(Oc2ccc(NC(=O)/C=C/C(=O)O)cc2)cc1 | 150* | 2 | nt | 106 | 1 | 87 | -9 | 87
O=C(/C=C/c1ccc(Cl)c(C(F)(F)F)c1)N1CCN(c2ccccn2)CC1 | 101 | -32 | 2 | 98 | -1 | nt | nt | nt
COc1ccc(/C=N/Nc2cc(C)nc3c(C)cccc23)cc1 | 116 | 25 | 6 | 279* | 71* | 197 | 45 | 104
Nc1nc(Cl)nc2c1ncn2C1OCC(O)C(O)C1O (configuration not stated) | nt | nt | 2 | nt | nt | nt | nt | nt
O=C(NCCCN1CCCC1)c1cc(Sc2ccc(F)cc2)nc2ccccc12 | 133* | 15 | -3 | 122 | 1 | 125 | 13 | 104
CCOC(=O)c1sc(NC(C)=O)nc1-c1ccccc1 | 1.0*[inhibitor] | -2 | -13 | -2.0*[inhibitor] | -20 | 95 | -4 | 95
NC(=O)CN1CCCN(S(=O)(=O)c2ccc(Br)cc2)CC1 | 2.0*[inhibitor] | 1 | 4 | 3.0*[inhibitor] | -24 | 100 | -4 | 98
COc1ccccc1C#Cc1ccc2c(=O)c3ccccc3n(C)c2c1 | 91 | -18 | -8 | 66*[inhibitor] | -9 | 86 | -9 | 94
CCN(CC)c1ccc(NC(=O)c2cncc(Br)c2)cc1 | 103 | 1 | -4 | 108 | 7 | nt | nt | nt
